IDH1 R132H inh – qHTS for Inhibitors of mutant isocitrate dehydrogenase 1 (IDH1): qHTS. IDH1-R132H enzyme, NADPH consumption, diaphorase/resazurin fluorescence. Potency, µM (highest dose often 76.6 µM), for inactives: at the top dose activity change, negative = inhibition, actives largely listed as inhibitors. hit rate 0.093% among 390,000. AID 602179, 2012; further: potency means the concentration at half of the fitted maximal effect; on the % scale 0 is the no-effect control and ±100 the full control effect; nearly all actives have a fitted effect of over 65% in size
Target sequence (O75874 whole entry R132H, stated change not applied): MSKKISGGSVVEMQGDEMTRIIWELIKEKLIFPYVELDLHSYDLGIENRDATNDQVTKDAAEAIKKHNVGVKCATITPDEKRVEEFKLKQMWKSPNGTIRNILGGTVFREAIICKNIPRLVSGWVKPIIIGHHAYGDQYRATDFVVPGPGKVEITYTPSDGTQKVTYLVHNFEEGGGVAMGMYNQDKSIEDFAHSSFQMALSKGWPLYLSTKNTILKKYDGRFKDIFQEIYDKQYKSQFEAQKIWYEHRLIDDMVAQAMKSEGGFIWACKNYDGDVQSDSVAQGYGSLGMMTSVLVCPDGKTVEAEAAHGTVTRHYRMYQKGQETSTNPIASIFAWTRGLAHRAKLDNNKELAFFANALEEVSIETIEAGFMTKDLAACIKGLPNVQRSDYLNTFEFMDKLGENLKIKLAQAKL
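IDH1-R132H (0.5 ug/mL dispensed) in pH 7.5 Tris buffer was preincubated 30 min with compound, then given a substrate mix of 0.016 mM NADPH and 2 mM alpha-KG for 80 min at room temperature; remaining NADPH was read by diaphorase/resazurin fluorescence.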
S-ASM inh – Inhibitors of Secretory Acid Sphingomyelinase (S-ASM): qHTS; Sphingomyelin phosphodiesterase (Homo sapiens), P17405; hit rate 0.006% among 340,000; Potency, µM (titrated, usually from 57.5 µM), for inactives: at the top dose activity change, negative = inhibition, most hits filed as inhibitors; AID 504937, 2011; placental ASM, HMU-PC fluorogenic substrate, 60 min; further: potency means the concentration at half of the fitted maximal effect
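qHTS format. ASM enzyme prepared from human placenta hydrolyses the fluorogenic substrate HMU-PC0 (9 uM final) over 60 min at 37 °C after a 10 min compound preincubation.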
KCNH2 3.1 block – qHTS for Inhibitors of KCHN2 3.1: Mutant qHTS | Potassium voltage-gated channel subfamily H member 2, brain isoform KCNH2 3.1 (human) | U2OS KCNH2 3.1, thallium flux FluxOr; stronger effect = lower value | activity change, % (tested at about 1.8 µM) | hit rate 0.95% among 340,000 | AID 720553, 2013;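 active means maximum activity change below -70%; inconclusive means maximum activity change from -70% to -50%; inactive means maximum activity change above -50%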;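 further: thallium influx rate constant from kinetic fluorescence after stimulation buffer; on the % scale 0 is the no-effect control and ±100 the full control effect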
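We transduce U2OS cells with the mutant 3.1 virus, culture them overnight, load FluxOr with Red40 quencher for 45 min, then add stimulation buffer and read kinetically for 2 min to derive a normalized rate constant.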
Anesthetic bind – qHTS Assay for Identification of Novel General Anesthetics | Ferritin light chain (Equus caballus), P02791 | hit rate 0.074% among 350,000 | Potency, µM (top dose mostly 77.5 µM), for the others: at the top dose activity change, negative = displacement, actives largely listed as inhibitors | apoferritin/1-aminoanthracene competitive binding, fluorescence; further: potency means the concentration at half of the fitted maximal effect; on the % scale 0 is the no-effect control and ±100 the full control effect; nearly all actives have a fitted effect of over 20% in size
Target sequence (P02791 2-175 limits assumed): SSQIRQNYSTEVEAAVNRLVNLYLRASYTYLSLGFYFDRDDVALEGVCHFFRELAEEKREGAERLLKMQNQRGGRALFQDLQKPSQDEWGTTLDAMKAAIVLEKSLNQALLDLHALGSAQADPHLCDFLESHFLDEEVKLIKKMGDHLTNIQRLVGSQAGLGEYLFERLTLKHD
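Horse-spleen apoferritin (10 uM) in 50% saturated 1-aminoanthracene in PBS was incubated 10 min at room temperature with compound. Fluorescence (ex 380, em 535 nm) was normalized to free and bound 1-AMA, with concentration-response fitted by a four-parameter Hill equation.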
hERG WT inh – qHTS for Inhibitors of KCHN2 3.1: Wildtype qHTS; AID 720551, 2013; Voltage-gated inwardly rectifying potassium channel KCNH2 (Homo sapiens), Q12809; hit rate 0.37% among 340,000; U2OS, BacMam KCNH2, thallium flux FluxOr; stronger effect = lower value; activity change, % at 1.84 µM;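 active means maximum activity change below -70%; inconclusive means maximum activity change between -70% and -50%; inactive means maximum activity change above -50%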; further: on the % scale 0 is the no-effect control and ±100 the full control effect
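U2OS cells were transduced with wild-type KCNH2 virus (2.03 x 10^8 / mL) for 4 h at room temperature, then cultured overnight at 37 C. Thallium flux was read with FluxOr dye. Rate constants were normalized to DMSO controls.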
Starred values were filed as active, the others as inactive. Shown are actives, neighbours in structure and some others; about 1.2% of the full set was active somewhere. Unless noted, the call rests on the fitted dose curve; in most records, active means well fitted inhibition curve with a large enough effect; inconclusive means small, poorly fitted or top-dose-only effect; inactive means no such curve, though single readings can be large or run the other way.

`Cc1ccc2nc(N(CCCN(C)C)C(=O)CN3C(=O)c4ccccc4C3=O)sc2c1` gave IDH1 R132H inh -3%, S-ASM inh -10%, KCNH2 3.1 block -87*, Anesthetic bind -21% and hERG WT inh 34.
`CCC(C)C(N)C1=NC(C(=O)N[C@@H](CC(C)C)C(=O)N[C@H](CCC(=O)[O-])C(=O)N[C@H](C(=O)N[C@H]2CCCCNC(=O)[C@H](CC(N)=O)NC(=O)[C@@H](CC(=O)[O-])NC(=O)[C@H](Cc3cnc[nH]3)NC(=O)[C@@H](Cc3ccccc3)NC(=O)[C@H]([C@@H](C)CC)NC(=O)[C@@H](CCCN)NC2=O)[C@@H](C)CC)CS1.[Zn+2]` (some centres undefined) gave IDH1 R132H inh 32µM*, S-ASM inh -17%, KCNH2 3.1 block 9 and hERG WT inh -5.
`O=C(c1cn(CC2CCCCC2)nn1)N1CCN(c2ccc(F)cc2)CC1` gave IDH1 R132H inh 0%, S-ASM inh -2%, KCNH2 3.1 block 8, Anesthetic bind inconclusive and hERG WT inh 4.
For Cc1ccccc1OCC(O)CN1CCC(C)CC1 (centres undefined) the results were IDH1 R132H inh 7%, S-ASM inh 8%, KCNH2 3.1 block -80*, Anesthetic bind -5% and hERG WT inh 11.
For CC(=O)Nc1ccc(NC(=O)C/C(C)=N/NC(=O)C(=O)Nc2ccc(C)c(Cl)c2)cc1 the results were IDH1 R132H inh -5%, S-ASM inh 2%, KCNH2 3.1 block -84*, Anesthetic bind -14% and hERG WT inh -1.
For COC(=O)c1ccc(OC)c(Cn2c(=O)n(-c3cccc(Cl)c3)c(=O)c3c4c(sc32)CN(C(C)=O)CC4)c1 the results were IDH1 R132H inh -8% and Anesthetic bind -9%.
For CCCCSc1nc2c([nH]1)c(=S)n(C)c(=O)n2C the results were IDH1 R132H inh 7%, S-ASM inh -2%, KCNH2 3.1 block 8 and hERG WT inh -36.
For O=C(NCCCN1CCN(c2ccccc2)CC1)c1ccc2nc(CCc3ccccc3)oc2c1 the results were IDH1 R132H inh 5% and Anesthetic bind -17%.
`O=C(Nc1c(C(=O)N2CCC(N3CCCCC3)CC2)oc2ccccc12)c1ccc(F)cc1` gave IDH1 R132H inh 16%, S-ASM inh -1%, KCNH2 3.1 block inconclusive, Anesthetic bind -4% and hERG WT inh -5.
For COc1ccc(CN(C(=O)CSc2nnc(-c3c[nH]c4ccccc34)o2)c2ccc(F)cc2)cc1OC the results were IDH1 R132H inh 11%, S-ASM inh -9%, KCNH2 3.1 block -5, Anesthetic bind -11% and hERG WT inh -280*.
`Cc1ccc(C(=O)N2CCN(c3ccc(NC(=O)CSc4ccc(Cl)cc4)cc3)CC2)cc1` gave IDH1 R132H inh 2%, KCNH2 3.1 block -118*, Anesthetic bind -12% and hERG WT inh -118*.
COc1cc2c(cc1NC(=O)/C=C/c1cc(OC)c(OC)c(OC)c1)oc1ccccc12 was read as IDH1 R132H inh 0%, S-ASM inh -17%, KCNH2 3.1 block -87*, Anesthetic bind 15% and hERG WT inh -7.
For CC(=O)c1ccc(NC(=O)c2ccc3c(=O)n4c(nc3c2)CCCCC4)cc1 the results were IDH1 R132H inh 1%, S-ASM inh -5%, KCNH2 3.1 block 4, Anesthetic bind -7% and hERG WT inh -7.
Screening CCOC(=O)c1cccc(NC(=O)c2ccc3nc(CCc4ccccc4)oc3c2)c1 returned IDH1 R132H inh 2% and Anesthetic bind -5%.
Screening O=C(NCCc1ccccc1C(F)(F)F)c1cc(COc2ccccc2)on1 returned IDH1 R132H inh 5%, KCNH2 3.1 block -111* and hERG WT inh -18.
COc1ccc(CCNC(=O)C(=O)NCC2OCCN2S(=O)(=O)c2cc(F)ccc2F)cc1 (centres undefined) was read as IDH1 R132H inh -17%, S-ASM inh 2%, KCNH2 3.1 block -143*, Anesthetic bind -11% and hERG WT inh 8.
`Cc1cc(C)c2nc(N3C(=O)C(O)=C(C(=O)c4ccco4)C3c3cccc(O)c3)sc2c1` (centres undefined) gave IDH1 R132H inh 37µM*, S-ASM inh -1%, KCNH2 3.1 block -5 and hERG WT inh 2.
O=[N+]([O-])c1ccc(S(=O)(=O)N2CCN(c3ccnc4cc(Cl)ccc34)CC2)cc1 was read as IDH1 R132H inh -12%, S-ASM inh -4%, KCNH2 3.1 block -92*, Anesthetic bind -11% and hERG WT inh -124*.
CCOC(=O)C1CCCN(c2nc3c(S(=O)(=O)c4ccc(C)c(C)c4)nnn3c3ccc(Cl)cc23)C1 (centres undefined) was read as IDH1 R132H inh 10% and Anesthetic bind 89%.
For Cc1ccc(S(=O)(=O)N(CC(O)CN2CCCCC2)c2ccccc2)cc1 (centres undefined) the results were IDH1 R132H inh 9%, S-ASM inh 2%, KCNH2 3.1 block -32, Anesthetic bind -17% and hERG WT inh 24.
`N#Cc1ccc(-c2ccc(OCC(O)CN3CCCCC3)cc2)cc1` (centres undefined) gave IDH1 R132H inh -3%, S-ASM inh -2%, KCNH2 3.1 block -32, Anesthetic bind -2% and hERG WT inh 55.
Screening O=S(=O)(Nc1cc(C(F)(F)F)ccc1N1CCOCC1)c1ccccc1 returned IDH1 R132H inh 8%, S-ASM inh -1%, KCNH2 3.1 block 3, Anesthetic bind -5% and hERG WT inh 5.
`CCC(=O)Nc1ccc(-c2nn3c(C)nnc3s2)cc1C` gave IDH1 R132H inh 9%, S-ASM inh 5%, KCNH2 3.1 block -115*, Anesthetic bind -12% and hERG WT inh -22.
For Nc1ccccc1-c1nnc2n1CCCCC2 the results were IDH1 R132H inh 6%, S-ASM inh 2%, KCNH2 3.1 block 13, Anesthetic bind 11% and hERG WT inh -86*.
For Cc1cc(NC(=O)c2ccc(Cl)cc2)n(CCOC(=O)c2ccc(Cl)cc2)n1 the results were IDH1 R132H inh 6%, S-ASM inh -9%, KCNH2 3.1 block 1, Anesthetic bind -19% and hERG WT inh -98*.
For CCOc1cc2sc(N3CCC(C(=O)Nc4ccc(C)cc4C)CC3)nc2cc1Br the results were IDH1 R132H inh -3% and Anesthetic bind 1%.
For N=c1c(C(=O)NCc2ccco2)cc2c(=O)n3ccccc3nc2n1Cc1ccc(Cl)cc1 the results were IDH1 R132H inh 1%, S-ASM inh 220%, KCNH2 3.1 block -80*, Anesthetic bind 60% and hERG WT inh -44.
For Cc1ccccc1OCCN1CCC(Cc2ccccc2)CC1 the results were IDH1 R132H inh 1%, S-ASM inh -3%, KCNH2 3.1 block 0, Anesthetic bind -15% and hERG WT inh -9.
CN1c2ccc(Cl)cc2-c2nc(SCC(=O)NCc3ccccc3)ncc2S1(=O)=O was read as IDH1 R132H inh -10% and Anesthetic bind 4%.

High-throughput results (PubChem BioAssay)
